Results: PubChem BioAssay AID651789 (National Center for Advancing Translational Sciences (NCATS), 2012)
Results filed as inconclusive are left out. Unmarked numbers belong to inactive results. The source made the active and inactive calls. Calls follow the shape of the dose curve; as a rule, active = well fitted inhibition curve with a large enough effect; inconclusive = small, poorly fitted or top-dose-only effect; inactive = no such curve, though single readings can be large or run the other way.

Assay: Acumen qHTS Assay for Inhibitors of the mTORC1 Signaling Pathway in WT MEF Cells: Hit Validation; also: nearly all actives have a fitted effect of over 60% in size;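 as to activity change, negative = inhibition: phospho-rpS6 Ser235/236 immunofluorescence normalised to propidium iodide cell stain; percent of cells above a cutoff set by 7.5 nM rapamycin treated wells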
Conditions: Acumen imaging; series mostly up to 37.3 µM; activity change, negative = inhibition: at the top concentration
In short: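 Read-out is immunofluorescent phospho-rpS6 (Ser235/236) normalised to PI-stained cell number, reported as % active cells using a 7.5 nM rapamycin threshold. Cells: WT or Tsc2-/-, p53-/- MEFs, compound-exposed 24 h at 37C; PI count also tracks viability.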
Potency is read from the fitted curve at half-maximal effect.

Row | SMILES | activity change, negative = inhibition [%] | Potency
1 | CCc1ccc(S(=O)(=O)c2c(C(=O)c3ccc(C)c(C)c3)cnc3ccccc23)cc1 | -21.5 | 
2 | Cc1ccc(C(=O)c2cn(CC(=O)NCc3ccccc3Cl)c3nc(C)ccc3c2=O)cc1 | 42.2 | 
3 | Cc1ccc(C)c(Cn2c3ccccc3c3cnn(CC(=O)NC(C)CCc4ccccc4)c(=O)c32)c1 (stereo not given) |  | 18.5 µM (active)
4 | Cc1c(C(=O)OCc2ccccc2)[nH]c2c1C(=O)CC(c1ccc(Cl)cc1)C2 (stereo not given) |  | 13.1 µM (active)
5 | CCOC(=O)CSc1nc2cc3c(cc2c(=O)n1CCCCCC(=O)NCc1ccc2c(c1)OCO2)OCO3 | -19.6 | 
6 | CC(=O)N1CCCc2cc(S(=O)(=O)N(Cc3ccccc3)C(C)C)ccc21 | -14.5 | 
7 | Cc1ccc2nc(/C(C#N)=C/c3ccc(-c4ccc(F)cc4F)o3)[nH]c2c1 |  | 4.14 µM (active)
8 | Cc1cc(C)c2oc(-c3cccc(NC(=O)COc4ccc([N+](=O)[O-])cc4)c3)nc2c1 | 1.31 | 
9 | Cc1ccc(NC(=O)c2c(C)oc3ccc(O)c(CN(C)Cc4ccccc4)c23)c(C)c1 | 18.5 | 
10 | CN(C)c1ccc(NC(=O)Cn2cc(S(=O)(=O)Cc3ccccc3Cl)c3ccccc32)cc1 |  | 13.1 µM (active)
11 | CCC(C)Sc1oc(-c2ccco2)nc1S(=O)(=O)c1ccc(C)cc1 (stereo not given) | -0.763 | 
12 | COc1ccc(-c2noc(CSc3nc(N)cc(=O)[nH]3)n2)cc1 | -13.5 | 
13 | Brc1ccc(Nc2c3c(nc4nncn24)CCC3)cc1 | 3.82 | 
14 | COc1ccc(-n2ncc3c(NCCCOC(C)C)ncnc32)cc1 | -9.78 | 
15 | CC(C)CCNC(=O)Nc1ccc2c(c1)N(C)C(=O)c1ccccc1S2 | -1.53 | 
16 | O=C(Nc1cccc(NC(=O)c2ccccc2Cl)c1)c1cccc(Br)c1 | 9.16 | 
17 | CC(C)(C)c1ccc(-c2nc(S(=O)(=O)c3ccccc3)c(N3CCOCC3)o2)cc1 | 1.46 | 
18 | COc1ccc(N2CCN(C(=O)C(C)n3nc(C)c4sc5ccccc5c4c3=O)CC2)cc1 (stereo not given) | 36.9 | 
19 | CCCC1=Nc2cc(C(=O)NC3CCCC3)ccc2Sc2ccc(C)cc21 |  | 0.736 µM (active)
20 | CCOC(=O)c1ccc(N2C(=O)c3n[nH]c(-c4cccs4)c3C2c2cccc(F)c2)cc1 (stereo not given) | -12.8 | 

Row | SMILES | activity change, negative = inhibition [%] | Potency
21 | Cc1ccccc1Oc1nc2ccccn2c(=O)c1/C=C(\C#N)c1nc2ccccc2[nH]1 | 58.4 | 
22 | O=S(=O)(c1cccc2cnccc12)N1CCCNCC1 | -22.7 | 
23 | CCc1ccc(CNc2ncc(-c3cccc(OC)c3)n2C)cc1 | -20.4 | 
24 | CC1=Nc2cc(C(=O)NC3CCCC3)ccc2Sc2ccc(Cl)cc21 |  | 0.826 µM (active)
25 | COc1ccc(NC(=O)c2ccc3c(=O)n4nc(Nc5cc(C)ccc5C)sc4nc3c2)cc1 |  | 2.93 µM (active)
26 | CCS(=O)(=O)c1ncc(Cl)c(C(=O)Nc2ccc(S(=O)(=O)N(C)c3ccccc3)cc2)n1 |  | 0.927 µM (active)
27 | COC(=O)c1ccccc1NC(=O)c1nc(S(=O)(=O)Cc2cccc(C)c2)ncc1Cl |  | 5.21 µM (active)
28 | Cc1cccc(OCc2ccc(-c3nc(C#N)c(NCCN(C)C)o3)o2)c1 | -13.5 | 
29 | Cc1cccc(NC(=O)c2nc(S(C)(=O)=O)ncc2Cl)c1 |  | 1.65 µM (active)
30 | CCOc1ccc(NC(=O)CSc2oc(-c3ccc(F)cc3)nc2S(=O)(=O)c2ccc(C)cc2)cc1 |  | 2.33 µM (active)
31 | CCOc1ccccc1NC(=O)Cn1c(=O)n(CCC(=O)NCc2ccc3c(c2)OCO3)c(=O)c2ccccc21 | 3.05 | 
32 | Cc1c(C2=CCN(S(=O)(=O)c3ccc(Br)cc3)CC2)c2ccccc2n1CC(=O)N1CCCC1 | 1.53 | 
33 | CCC(=O)C1=C(c2ccc(F)cc2)N(C(=O)CC)n2cnnc2S1 | -17.3 | 
34 | COc1cc(CNc2ccc3c(c2)ncn3C(C)C)cc(OC)c1OC | -27 | 
35 | CC(C)Oc1ccc(CNC(=O)c2ccc3nc(SCc4ccc(F)cc4)n(C)c3c2)cc1 | 1.09 | 
36 | Cc1cccc(NC(=O)c2c(N)sc3c2CCC(C)C3)c1 (stereo not given) | -17.2 | 
37 | CCCCNC(=O)CSc1nc2nc(C)c(Cc3ccccc3C)c(C)n2n1 | 17.8 | 
38 | O=C(NCC(c1cccs1)S(=O)(=O)c1cccs1)c1ccccc1 (stereo not given) | -4.58 | 
39 | Oc1ccc(NCc2ccccc2OCc2ccc(Cl)cc2)cc1 | 4.43 | 
40 | CCc1ccc(-n2c(=O)c3c4c(sc3n(CC(=O)c3ccc(F)cc3)c2=O)CCC4)cc1 |  | 18.5 µM (active)
